# Source: PubChem BioAssay (EPA / NIEHS)
# Activity calls are given as the source filed them. The calls were made as follows: active = hit-call score of the fitted dose curve at least 0.9, where 1 is the maximum; inactive = score below 0.9.
# Assays:
# Details in all cases: mRNA level, 48 h; actives raise or lower the signal
# [1] = read-out: Lipase C (LIPC), LIPC (gene 3990); assay: LTEA_HepaRG_LIPC: Life Technologies and Expression Analysis (LTEA) Assay for Lipase C (LIPC) using HepaRG (AID 2283514)
# Outline: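 Read-out is LIPC transcript level by TaqMan qRT-PCR, normalized to three housekeeping genes, after 48 h chemical treatment of human HepaRG liver cells. Curves span eight concentrations topping at 100 uM; activity in either direction scored relative to 0.5% DMSO.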
# [2] = read-out: Lipoprotein lipase (LPL), LPL (gene 4023); assay: LTEA_HepaRG_LPL: Life Technologies and Expression Analysis (LTEA) Assay for Lipoprotein lipase (LPL) using HepaRG (AID 2283515)
# Outline: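 Read-out is LPL transcript level by qRT-PCR, normalized to three housekeeping genes and fitted bidirectionally against the DMSO control. Human HepaRG cells received chemicals for 48 h at up to 100 uM.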
# [3] = read-out: MicroRNA 122 (MIR122), gene 406906; assay: LTEA_HepaRG_MIR122: Life Technologies and Expression Analysis (LTEA) Assay for MicroRNA 122 (MIR122) using HepaRG (AID 2283516); also: the transcript read is the microRNA miR-122
# Outline: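 HepaRG, 48 h exposure, 8-pt half-log from 100 uM, 0.5% DMSO; TaqMan qRT-PCR; bidirectional fit vs DMSO.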
# [4] = read-out: matrix metalloproteinase-10 (MMP10), MMP10 (gene 4319); assay: LTEA_HepaRG_MMP10: Life Technologies and Expression Analysis (LTEA) Assay for matrix metalloproteinase-10 (MMP10) using HepaRG (AID 2283517)
# Outline: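 Gain or loss of MMP10 mRNA is fitted relative to the 0.5% DMSO vehicle. The human hepatic line HepaRG receives a 48-hour serum-free exposure, in duplicate, with a maximum concentration of 100 uM.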
# MYC, MYC (gene 4609) = assay: LTEA_HepaRG_MYC: Life Technologies and Expression Analysis (LTEA) Assay for MYC using HepaRG (AID 2283518)
# Outline: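 Differentiated HepaRG cells exposed 48 h in serum-free induction medium to 8 concentrations (top 100 uM, half-log steps; 0.5% DMSO), duplicate. MYC mRNA measured by Fluidigm qRT-PCR, normalized to ACTB, GAPDH, POLR2A; bidirectional fit versus DMSO.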
# [5] = read-out: matrix metalloproteinase-3 (MMP3), MMP3 (gene 4314); assay: LTEA_HepaRG_MMP3: Life Technologies and Expression Analysis (LTEA) Assay for matrix metalloproteinase-3 (MMP3) using HepaRG (AID 2283519)
# Outline: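 HepaRG, human; 48 h dosing, 8 conc. (max 100 uM, half-log), duplicate, 0.5% DMSO. Readout: MMP3 transcript by Fluidigm TaqMan qRT-PCR, ACTB/GAPDH/POLR2A-normalised. Gain or loss fitted vs DMSO.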
# [6] = read-out: Paternally Expressed 10 (PEG10), PEG10 (gene 23089); assay: LTEA_HepaRG_PEG10: Life Technologies and Expression Analysis (LTEA) Assay for Paternally Expressed 10 (PEG10) using HepaRG (AID 2283520);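 as to AC50: PEG10 transcript by qRT-PCR normalised to ACTB GAPDH and POLR2A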
# Outline: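 Chemicals tested on HepaRG cells for 48 h, highest concentration 100 uM. PEG10 expression assessed by qRT-PCR relative to DMSO control.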
# [7] = read-out: Nuclear factor NF-kappa-B p105 subunit (Homo sapiens) (UniProt P19838); assay: LTEA_HepaRG_NFKB1: Life Technologies and Expression Analysis (LTEA) Assay for Nuclear Factor Kappa B Subunit 1 (NFKB1) using HepaRG (AID 2283521)
# Outline: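 HepaRG, 48 h exposure; 8-pt half-log series from 100 uM in 0.5% DMSO; duplicates. Readout: NFKB1 mRNA by qRT-PCR (Fluidigm arrays), housekeeping-normalized. Gain/loss fit vs DMSO baseline.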
# [8] = read-out: Protein phosphatase 2A (PPP2R4), PTPA (gene 5524); assay: LTEA_HepaRG_PPP2R4: Life Technologies and Expression Analysis (LTEA) Assay for Protein phosphatase 2A (PPP2R4) using HepaRG (AID 2283522)
# Outline: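 Gene-expression endpoint in HepaRG hepatic cells: 48 h treatment across eight half-log concentrations up to 100 uM in 0.5% DMSO. PPP2R4 mRNA by qRT-PCR, normalized to three endogenous control genes.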
# [9] = read-out: Phosphatase and tensin (PTEN), PTEN (gene 5728); assay: LTEA_HepaRG_PTEN: Life Technologies and Expression Analysis (LTEA) Assay for Phosphatase and tensin (PTEN) using HepaRG (AID 2283523)
# Outline: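 Read-out is PTEN transcript level by multiplexed TaqMan qRT-PCR after 48 h chemical treatment of human HepaRG cultures in serum-free induction medium. Concentrations spanned 100 uM downward in half-log steps, 0.5% DMSO throughout; activity fitted in both directions against vehicle.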
# [10] = read-out: Pyruvate Dehydrogenase Kinase 4 (PDK4), PDK4 (gene 5166); assay: LTEA_HepaRG_PDK4: Life Technologies and Expression Analysis (LTEA) Assay for Pyruvate Dehydrogenase Kinase 4 (PDK4) using HepaRG (AID 2283525)
# Outline: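 In this multiplexed human HepaRG expression assay, cells are treated 48 h with test chemicals across an eight-point range starting at 100 uM. PDK4 mRNA changes, normalized to ACTB/GAPDH/POLR2A, are fitted in both directions relative to vehicle.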
# [11] = read-out: NAD(P)H dehydrogenase [quinone] 1 (NQO1), NQO1 (gene 1728); assay: LTEA_HepaRG_NQO1: Life Technologies and Expression Analysis (LTEA) Assay for NAD(P)H dehydrogenase [quinone] 1 (NQO1) using HepaRG (AID 2283526)
# Outline: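 Human HepaRG hepatic cells received chemicals for 48 h in serum-free induction medium with 0.5% DMSO, up to 100 uM. Expression was assessed by TaqMan qRT-PCR against housekeeping controls and fitted bidirectionally against DMSO.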
# [12] = read-out: Nuclear factor erythroid 2-related factor 2 (Homo sapiens) (UniProt Q16236); assay: LTEA_HepaRG_NFE2L2: Life Technologies and Expression Analysis (LTEA) Assay for Nuclear factor erythroid 2-related factor 2 (NFE2L2) Transcription Factor using HepaRG (AID 2283527);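 as to outcome: TaqMan qRT-PCR transcript level normalised to ACTB GAPDH and POLR2A housekeeping genes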
# Outline: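 Transcript level of NFE2L2 is the read-out, measured by microfluidic TaqMan qRT-PCR and normalized to three housekeeping genes. Human HepaRG cultures received test chemical for 48 h at up to 100 uM in half-log steps. Gain or loss of signal is fitted relative to 0.5% DMSO.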
# [13] = read-out: succinate dehydrogenase complex iron sulfur subunit B (SDHB), SDHB (gene 6390); assay: LTEA_HepaRG_SDHB: Life Technologies and Expression Analysis (LTEA) Assay for succinate dehydrogenase complex iron sulfur subunit B (SDHB) using HepaRG (AID 2283528)
# Outline: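 Readout is SDHB transcript level by qRT-PCR, normalised to three housekeeping genes and fitted bidirectionally against 0.5% DMSO vehicle. Human HepaRG cells were treated for 48 h at up to 100 uM.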
# [14] = read-out: Signal transducer and activator of transcription 3 (Homo sapiens) (UniProt P40763); assay: LTEA_HepaRG_STAT3: Life Technologies and Expression Analysis (LTEA) Assay for Signal transducer and activator of transcription (STAT3) using HepaRG (AID 2283529)
# Outline: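 Read-out is STAT3 mRNA level by qRT-PCR, normalized to three housekeeping genes, in human HepaRG liver cells treated for 48 h. Concentrations ran from 100 uM downward in half-log steps; curves were fitted for gain or loss relative to 0.5% DMSO.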
# [15] = read-out: solute carrier (SLCO1B1), SLCO1B1 (gene 10599); assay: LTEA_HepaRG_SLCO1B1: Life Technologies and Expression Analysis (LTEA) Assay for solute carrier (SLCO1B1) using HepaRG (AID 2283530)
# Outline: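 Differentiated human HepaRG cells were exposed for 48 h in serum-free induction medium to eight half-log concentrations, top 100 uM, in 0.5% DMSO. SLCO1B1 mRNA was measured by qRT-PCR, normalized to ACTB, GAPDH and POLR2A, and fitted bidirectionally against DMSO.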
# [16] = read-out: sulfotransferase 2A1 (SULT2A1), SULT2A1 (gene 6822); assay: LTEA_HepaRG_SULT2A1: Life Technologies and Expression Analysis (LTEA) Assay for sulfotransferase 2A1 (SULT2A1) using HepaRG (AID 2283531)
# Outline: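 HepaRG human liver cells, 48 h exposure in serum-free induction medium to 8 half-log concentrations topping at 100 µM (0.5% DMSO), duplicate wells. SULT2A1 mRNA measured by TaqMan qRT-PCR, normalized to ACTB/GAPDH/POLR2A; bidirectional fit against DMSO.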
# [17] = read-out: Transforming Growth Factor (TGFA), TGFA (gene 7039); assay: LTEA_HepaRG_TGFA: Life Technologies and Expression Analysis (LTEA) Assay for Transforming Growth Factor (TGFA) using HepaRG (AID 2283532)
# Outline: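 HepaRG (human liver line), 48 h exposure, 8 conc. half-log down from 100 uM, 0.5% DMSO vehicle, duplicates; serum-free induction medium. TGFA mRNA by TaqMan qRT-PCR, ACTB/GAPDH/POLR2A normalization; gain/loss fit vs DMSO.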
# [18] = read-out: Transforming Growth Factor (TGFB1), TGFB1 (gene 7040); assay: LTEA_HepaRG_TGFB1: Life Technologies and Expression Analysis (LTEA) Assay for Transforming Growth Factor (TGFB1) Transporter using HepaRG (AID 2283533)
# Outline: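 Differentiated HepaRG cells exposed 48 hr in serum-free induction medium to eight half-log concentrations up to 100 uM (0.5% DMSO), duplicate; TGFB1 mRNA by TaqMan qRT-PCR normalised to ACTB, GAPDH, POLR2A; bidirectional fit against DMSO.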
# [19] = read-out: solute carrier (SLC22A1), SLC22A1 (gene 6580); assay: LTEA_HepaRG_SLC22A1: Life Technologies and Expression Analysis (LTEA) Assay for solute carrier (SLC22A1) using HepaRG (AID 2283524)
# Outline: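 HepaRG (human liver line), 48 h dosing in serum-free induction medium; 8 conc., half-log down from 100 uM, 0.5% DMSO vehicle, duplicates. Endpoint: SLC22A1 mRNA, qRT-PCR, housekeeping-normalized; gain/loss fit vs DMSO.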
# Chain of Nuclear factor erythroid 2-related factor 2 (Homo sapiens) (Q16236 whole entry, looked up): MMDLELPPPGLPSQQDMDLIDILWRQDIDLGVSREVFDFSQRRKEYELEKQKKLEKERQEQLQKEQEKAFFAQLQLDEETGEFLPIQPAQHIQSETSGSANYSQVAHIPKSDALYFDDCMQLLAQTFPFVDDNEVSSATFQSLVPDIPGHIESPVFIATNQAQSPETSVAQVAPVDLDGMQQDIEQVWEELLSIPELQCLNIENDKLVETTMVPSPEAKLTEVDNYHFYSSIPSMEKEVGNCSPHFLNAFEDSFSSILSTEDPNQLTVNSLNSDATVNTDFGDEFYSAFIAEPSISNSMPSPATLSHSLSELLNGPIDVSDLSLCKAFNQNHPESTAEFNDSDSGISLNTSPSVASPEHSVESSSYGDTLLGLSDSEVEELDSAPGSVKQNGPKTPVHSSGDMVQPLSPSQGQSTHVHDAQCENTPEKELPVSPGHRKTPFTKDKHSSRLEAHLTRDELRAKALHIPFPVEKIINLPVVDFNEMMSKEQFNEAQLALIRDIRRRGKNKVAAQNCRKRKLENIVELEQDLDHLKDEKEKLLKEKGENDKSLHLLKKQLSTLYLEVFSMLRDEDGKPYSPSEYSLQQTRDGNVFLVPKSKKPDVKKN
# Chain of Signal transducer and activator of transcription 3 (Homo sapiens) (P40763 whole entry, looked up): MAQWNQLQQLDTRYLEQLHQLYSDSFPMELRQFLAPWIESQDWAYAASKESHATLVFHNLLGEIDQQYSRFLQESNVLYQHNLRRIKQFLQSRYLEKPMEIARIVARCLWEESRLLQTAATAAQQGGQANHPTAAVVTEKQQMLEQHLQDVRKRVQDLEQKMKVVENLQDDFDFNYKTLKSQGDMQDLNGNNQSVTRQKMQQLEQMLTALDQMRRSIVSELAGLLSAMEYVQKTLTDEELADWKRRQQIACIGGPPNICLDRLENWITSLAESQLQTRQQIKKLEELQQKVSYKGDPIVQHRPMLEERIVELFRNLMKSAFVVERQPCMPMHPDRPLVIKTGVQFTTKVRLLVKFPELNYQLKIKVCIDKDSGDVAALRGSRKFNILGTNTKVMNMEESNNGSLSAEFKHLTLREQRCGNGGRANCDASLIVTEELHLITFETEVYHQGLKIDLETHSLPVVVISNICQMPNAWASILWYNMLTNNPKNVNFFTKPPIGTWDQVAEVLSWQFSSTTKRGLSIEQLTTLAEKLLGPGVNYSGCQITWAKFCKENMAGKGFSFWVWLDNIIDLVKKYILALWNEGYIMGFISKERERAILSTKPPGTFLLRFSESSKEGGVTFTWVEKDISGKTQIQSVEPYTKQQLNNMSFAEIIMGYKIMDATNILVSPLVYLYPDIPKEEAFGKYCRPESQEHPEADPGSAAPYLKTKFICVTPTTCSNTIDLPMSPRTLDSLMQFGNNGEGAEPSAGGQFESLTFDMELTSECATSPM
# Chain of Nuclear factor NF-kappa-B p105 subunit (Homo sapiens) (P19838 whole entry, looked up): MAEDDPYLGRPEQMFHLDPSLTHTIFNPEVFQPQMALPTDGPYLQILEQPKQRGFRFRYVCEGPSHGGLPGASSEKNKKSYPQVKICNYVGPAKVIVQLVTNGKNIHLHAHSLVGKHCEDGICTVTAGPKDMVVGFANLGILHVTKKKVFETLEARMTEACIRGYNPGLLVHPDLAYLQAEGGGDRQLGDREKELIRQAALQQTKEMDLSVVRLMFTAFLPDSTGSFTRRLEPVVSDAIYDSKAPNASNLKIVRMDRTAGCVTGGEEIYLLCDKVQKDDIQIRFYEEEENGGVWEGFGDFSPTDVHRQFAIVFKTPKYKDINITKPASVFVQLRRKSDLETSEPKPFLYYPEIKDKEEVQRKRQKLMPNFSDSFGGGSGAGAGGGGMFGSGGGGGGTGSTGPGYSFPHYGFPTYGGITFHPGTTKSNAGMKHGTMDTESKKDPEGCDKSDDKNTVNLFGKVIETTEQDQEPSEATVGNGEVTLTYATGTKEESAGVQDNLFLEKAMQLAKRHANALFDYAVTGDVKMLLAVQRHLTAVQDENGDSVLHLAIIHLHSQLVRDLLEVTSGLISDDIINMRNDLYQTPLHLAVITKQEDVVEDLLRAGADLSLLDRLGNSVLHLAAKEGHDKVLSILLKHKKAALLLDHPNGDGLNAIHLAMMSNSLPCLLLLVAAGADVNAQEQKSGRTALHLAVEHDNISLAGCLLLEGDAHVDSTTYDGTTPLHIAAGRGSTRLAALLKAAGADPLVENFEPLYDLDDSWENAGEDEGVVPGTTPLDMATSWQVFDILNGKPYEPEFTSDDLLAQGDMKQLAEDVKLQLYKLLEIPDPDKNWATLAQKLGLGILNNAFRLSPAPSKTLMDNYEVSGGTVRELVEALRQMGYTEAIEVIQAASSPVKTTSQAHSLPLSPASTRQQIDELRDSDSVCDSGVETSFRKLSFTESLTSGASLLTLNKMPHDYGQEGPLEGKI
smiles,measurement,setting,value
CCCCCCOC(=O)CC(CC(=O)OCCCCCC)(OC(=O)CCC)C(=O)OCCCCCC,outcome,[1],inactive
same,outcome,[2],inactive
same,outcome,[3],inactive
same,outcome,[4],inactive
same,outcome,"MYC, MYC (gene 4609)",inactive
same,outcome,[5],inactive
same,outcome,[6],inactive
same,outcome,[7],inactive
same,outcome,[8],inactive
same,outcome,[9],inactive
same,outcome,[10],inactive
same,outcome,[11],inactive
same,outcome,[12],inactive
same,outcome,[13],inactive
same,outcome,[14],inactive
same,outcome,[15],inactive
same,outcome,[16],inactive
same,outcome,[17],inactive
same,outcome,[18],inactive
O=C(O)c1cccc(C[C@@H]2COc3ccc(OCc4nc5cc(F)ccc5s4)cc3[C@@H]2O)c1,outcome,[1],inactive
same,outcome,[2],inactive
same,outcome,[4],inactive
same,outcome,"MYC, MYC (gene 4609)",inactive
same,outcome,[5],inactive
same,AC50,[6],50 µM (active)
same,outcome,[7],inactive
same,outcome,[8],inactive
same,outcome,[9],inactive
same,AC50,[19],93.4 µM (active)
same,outcome,[10],inactive
same,outcome,[11],inactive
same,outcome,[12],inactive
same,outcome,[13],inactive
same,outcome,[14],inactive
same,AC50,[15],92.3 µM (active)
same,outcome,[16],inactive
same,outcome,[17],inactive
same,outcome,[18],inactive
OCCOCCOCCO,outcome,[2],inactive
same,outcome,[3],inactive
same,outcome,[4],inactive
same,outcome,"MYC, MYC (gene 4609)",inactive
same,outcome,[5],inactive
same,outcome,[6],inactive
same,outcome,[7],inactive
same,outcome,[8],inactive
same,outcome,[9],inactive
same,outcome,[19],inactive
same,outcome,[10],inactive
same,outcome,[11],inactive
same,outcome,[12],inactive
same,outcome,[13],inactive
same,outcome,[14],inactive
same,outcome,[15],inactive
same,outcome,[16],inactive
same,outcome,[17],inactive
same,outcome,[18],inactive
CCc1ccc(O)c(C(C)(C)C)c1,outcome,[1],inactive
same,outcome,[2],inactive
same,outcome,[4],inactive
same,outcome,"MYC, MYC (gene 4609)",inactive
same,outcome,[5],inactive
same,outcome,[6],inactive
same,outcome,[7],inactive
same,outcome,[8],inactive
same,outcome,[9],inactive
same,outcome,[19],inactive
same,outcome,[10],inactive
same,outcome,[11],inactive
same,outcome,[12],inactive
same,outcome,[13],inactive
same,outcome,[14],inactive
same,outcome,[16],inactive
same,outcome,[17],inactive
same,outcome,[18],inactive
Cc1nccn1-c1ccc(Sc2cccc(C3(C(N)=O)CCOCC3)c2)cc1,AC50,[1],12.2 µM (active)
same,AC50,[2],0.913 µM (active)
same,AC50,[4],17.6 µM (active)
same,AC50,"MYC, MYC (gene 4609)",9.67 µM (active)
same,outcome,[5],inactive
same,AC50,[6],2.9 µM (active)
same,AC50,[7],3.18 µM (active)
same,AC50,[8],27.7 µM (active)
same,AC50,[9],28 µM (active)
same,outcome,[10],inactive
same,AC50,[11],18.6 µM (active)
same,outcome,[12],inactive
same,AC50,[13],27.4 µM (active)
same,AC50,[14],1.93 µM (active)
same,AC50,[16],15 µM (active)
same,AC50,[17],9.24 µM (active)
same,AC50,[18],24.8 µM (active)
CC(=O)c1ccccc1,outcome,[2],inactive
same,outcome,[3],inactive
same,outcome,[4],inactive
same,outcome,"MYC, MYC (gene 4609)",inactive
same,outcome,[5],inactive
same,outcome,[6],inactive
same,outcome,[7],inactive
same,outcome,[8],inactive
same,outcome,[9],inactive
same,outcome,[19],inactive
same,outcome,[10],inactive
same,outcome,[11],inactive
same,outcome,[12],inactive
same,outcome,[13],inactive
same,outcome,[14],inactive
same,outcome,[16],inactive
same,outcome,[17],inactive
same,outcome,[18],inactive
CCCOc1ccc(S(=O)(=O)N2CCN(CC)CC2)cc1-c1nc2c(CC)n(Cc3ccccn3)nc2c(=O)[nH]1,outcome,[1],inactive
same,AC50,[2],56.7 µM (active)
same,outcome,[3],inactive
same,outcome,[4],inactive
same,outcome,"MYC, MYC (gene 4609)",inactive
same,outcome,[5],inactive
same,outcome,[6],inactive
same,outcome,[7],inactive
same,outcome,[8],inactive
same,outcome,[9],inactive
same,outcome,[19],inactive
same,AC50,[10],31.3 µM (active)
same,outcome,[11],inactive
same,AC50,[12],25 µM (active)
same,outcome,[13],inactive
same,outcome,[14],inactive
same,AC50,[16],18.1 µM (active)
same,outcome,[17],inactive
same,AC50,[18],26.3 µM (active)
